DT40 TDP1 no CPT = qHTS for Inhibitors of human tyrosyl-DNA phosphodiesterase 1 (TDP1): qHTS in cells in absence of CPT; DT40 Tdp1-/- hTDP1 cells, no CPT, ATP luminescence, 48 h; AID 686978, 2013; Potency, µM (titrated, usually from 46.2 µM), usual class: inhibitors; hit rate 15% among 420,000; note: nearly all actives have a fitted effect of over 55% in size
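Compound effects on proliferation are scored in DT40 Tdp1-/-;hTDP1 cells in the absence of CPT. ATP levels (CellTiter-Glo luminescence) are recorded after a ≥48 hr, 37 °C incubation.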
IL-1B inflam inh = inhibitors of inflammasome signaling (IL-1 beta secretion); THP-1 LPS/ATP IL-1B secretion, AlphaLISA, 16 h; active compounds read low; AID 743279; activity change, % at 57.5 µM; hit rate 4.7% among 360,000; in the data active = activity change below about -50%; inconclusive = mostly about -30% to -49%
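THP-1 cells pretreated 1 hr with compounds (up to 57.5 uM final), then stimulated with LPS (250 ng/mL final) plus ATP (1.25 mM final); secreted IL-1B measured by AlphaLISA after 16 hr, decreased signal indicating inhibition.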
TDP1 cell CPT = growth inhibition of DT40 Tdp1-/-;hTDP1 cells with camptothecin (screen for TDP1 inhibitors) | hit rate 12% among 420,000 | chicken DT40 Tdp1-/-;hTDP1 cells + 20 nM CPT, ATP luminescence, 48 h | Potency, µM (titrated, usually from 46.2 µM), usual class: inhibitors; note: nearly all actives have a fitted effect of over 55% in size
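Chicken DT40 Tdp1-/- cells complemented with human TDP1, 400 cells/well, exposed to compounds plus 20 nM camptothecin for at least 48 h at 37 C; viability read as ATP content by CellTiter-Glo luminescence.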
RORgamma inh = ROR gamma (mouse) transcription inhibition | P51450 | Potency, µM (series often up to 53.6 µM), usual class: inhibitors | hit rate 5.4% among 310,000 | AID 2551 | Drosophila S2 Gal4-RORgamma UAS-luciferase reporter, 20 h; note: nearly all actives have a fitted effect of over 60% in size
Target sequence (P51450 whole entry, looked up, the tested form may be a part): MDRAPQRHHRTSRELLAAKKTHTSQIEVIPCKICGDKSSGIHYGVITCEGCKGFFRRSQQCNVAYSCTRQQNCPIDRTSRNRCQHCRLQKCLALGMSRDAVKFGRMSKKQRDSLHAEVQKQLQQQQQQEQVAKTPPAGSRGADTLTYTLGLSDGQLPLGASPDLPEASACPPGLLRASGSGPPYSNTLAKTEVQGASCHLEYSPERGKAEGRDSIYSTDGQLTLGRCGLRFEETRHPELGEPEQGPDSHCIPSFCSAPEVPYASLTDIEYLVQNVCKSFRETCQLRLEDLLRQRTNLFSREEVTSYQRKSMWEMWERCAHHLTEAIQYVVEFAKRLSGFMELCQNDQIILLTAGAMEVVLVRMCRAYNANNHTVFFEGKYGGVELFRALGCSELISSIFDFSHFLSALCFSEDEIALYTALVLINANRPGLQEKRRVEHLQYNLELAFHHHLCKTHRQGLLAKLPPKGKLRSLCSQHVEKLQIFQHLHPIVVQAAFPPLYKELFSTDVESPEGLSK
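Stably transfected Drosophila Schneider cells are the test system, with ROR gamma fused to Gal4 and luciferase under UAS control; luminescence is read after 20 hr of 700 uM copper sulfate induction at ambient temperature.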
LDHA block = LDHA (human) enzyme inhibition. purified LDHA, NADH/diaphorase-resazurin fluorescence; active compounds read low. activity change, % (values are at about 110 or 230 µM). hit rate 0.15% among 480,000; in the data active = activity change below about -30%; inconclusive = mostly about -25% to -30%
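Resorufin fluorescence (ex540/em590), read at 0 and 20 min after diaphorase/resazurin addition, reports the NADH left after a 5 min room-temperature reaction of 2 nM human LDH5 with 0.06 mM NADH and 0.2 mM pyruvate.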
Gal4-VP16 FLuc = counter-screen for ROR gamma inhibitors: Gal4-VP16 reporter. Drosophila S2 Gal4-VP16 UAS-luciferase, luminescence, 20 h. AID 2546. Potency, µM (doses to about 53.6 µM), most hits filed as inhibitors. hit rate 3.5% among 310,000;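 note: Gal4-VP16 expression switched on by copper sulfate through the metallothionein promoter; nearly all actives have a fitted effect of over 50% in size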
Hits are given with their value; – = inactive; ? = inconclusive; · = not tested or not shown; ! = not active in a repeat. A selection: hits, their analogues and other compounds. The true share with any hit is near 18%. Unless noted, calls come from the whole dose curve; as a rule, active = well fitted curve in the direction sought with a large enough effect; inconclusive = small, poorly fitted or top-dose-only effect, or another doubt; inactive = no such curve, though single readings can be large; an effect the other way counts as inactive or inconclusive.

SMILES	DT40 TDP1 no CPT	IL-1B inflam inh	TDP1 cell CPT	RORgamma inh	LDHA block	Gal4-VP16 FLuc
N/C(=C\C(=O)c1cc(Cl)ccc1O)C(Cl)(Cl)Cl	3.26µM	–	3.66µM	3.98µM	–	?
CC(C)CC(COCc1cccc(Cl)c1)N1CCN(C(=O)c2ccc(C(F)(F)F)cc2)CCC1=O (stereo not given)	16µM	?	?	?	–	?
Cc1cc(C)cc(N2CC(c3nnc(NC(=O)c4cccc(NC(=O)C(C)C)c4)s3)CC2=O)c1 (stereo not given)	·	·	·	·	–	·
Cc1cccc(NC(=S)Nc2cccc(C(F)(F)F)c2)n1	?	–	?	1µM	–	?
OCc1ccc(-c2nn(Cc3ccccc3)c3ccccc23)o1	18µM!	–	11µM!	·	–	·
CC(=O)c1ccc(NC(=S)NC(=O)/C=C/c2ccc(F)cc2)cc1	?	–	–	?	–	–
Cc1c(CCC(C)C)c(=O)n2c([nH]c3ccccc32)c1C#N	5.8µM	–	?	–	–	–
CC1(c2ccc3c(c2)OCO3)NC(=O)N(Cc2coc(-c3cccs3)n2)C1=O (stereo not given)	·	·	·	·	–	·
CN1CCC(N(C)S(=O)(=O)c2ccc(NC(=O)COc3ccc(Br)cc3Cl)cc2)CC1	16µM	-63	26µM	·	–	·
CC(Sc1ccccc1Cl)C(=O)NC1CCCC1 (stereo not given)	·	·	·	·	–	·
Cc1ccc(N2C(=O)CCS2(=O)=O)cc1S(=O)(=O)NC1CCCC1	·	·	·	·	–	·
O=C(NCc1ccc2c(c1)OCO2)c1cc(-c2ccncc2)nc2ccccc12	?	–	16.4µM	–	–	–
CN(C)c1ccc(-c2nc(N(C)Cc3ccco3)c3ccccc3n2)cc1	16µM	·	29µM	–	·	–
Cc1nc(Cl)cc(N/N=C/c2ccc(O)cc2)n1	?	–	–	?	–	–
CC(NCc1cccc(C#N)c1)c1cccc(Br)c1 (stereo not given)	·	·	·	·	–	·
O=C(Nc1ccc(Cl)c(-c2nc3ncccc3o2)c1)c1cc2ccccc2o1	·	·	·	·	–	·
Fc1cccc(NC(=S)NC2CCCCCCC2)c1	?	?	23µM	3.5µM	–	7.1µM
COc1ccc(-c2coc3c(C(=O)NCCN4CCOCC4)cccc23)c(C)c1	?	–	?	·	–	·
CCCc1ccc(C(=O)COC(=O)CNC(=O)c2ccc(C)cc2)cc1	·	·	·	·	–	·
COc1cc(C2NC(=S)NC(c3ccccc3)=C2C(C)=O)cc(Cl)c1OCC(=O)O (stereo not given)	–	–	–	–	–	–
N#C/C(=C\c1cc2c(cc1Br)OCO2)C(=O)NCC1CCCO1 (stereo not given)	?	-77	?	–	–	?
Cc1cccc(NC(=S)NN)c1	·	·	·	·	–	·
CC(=O)Nc1nc(-c2ccc3c(c2)OCO3)cs1	–	-52.6	?	–	–	–
CCN(CC)S(=O)(=O)c1ccc(/C=C/C(=O)Nc2ccc(F)cc2F)cc1	13µM	–	?	?	–	–
CCOc1ccccc1C(=O)N[C@H](C(=O)OCc1cc([N+](=O)[O-])cc2c1OCOC2)C(C)C	16.4µM	–	?	–	–	–
SMILES	DT40 TDP1 no CPT	IL-1B inflam inh	TDP1 cell CPT	RORgamma inh	LDHA block	Gal4-VP16 FLuc
CCOC(=O)c1cnc2ccc(C)cc2c1Nc1ccc(N(CC)CC)cc1	6.5µM	·	12µM	·	–	·
COc1ccc(/C=N/NC(=O)CCn2nc(C)cc2C)cc1	–	–	–	–	–	–
CCN(CC)S(=O)(=O)c1ccc(NC2c3ccccc3C(=O)N2c2ccc(C)cn2)cc1 (stereo not given)	?	–	?	–	–	–
CN(C)S(=O)(=O)n1cc(/C=C(\NC(=O)c2ccccc2F)C(=O)NCCN2CCOCC2)c2ccccc21	11.6µM	–	?	·	–	·
Cc1cc(S(=O)(=O)n2[nH]c(=O)c(CCO)c2C)c(Cl)cc1Cl	?	–	16µM	–	–	–
O=C1CC(c2ccc(F)cc2)CC2=C1C(c1ccc([N+](=O)[O-])o1)Nc1ccccc1N2 (stereo not given)	16.4µM	-74.0	?	?	–	–
CCOc1cccc(C(=O)NC(=S)Nc2cccnc2)c1	?	–	–	14.1µM	–	?
CCN(c1ccccc1)c1nnc(NC(=O)Nc2cccc(Br)c2)s1	?	·	?	·	–	·
O=C(NC1CC1)c1cc(-c2ccccc2)nc2ccccc12	·	·	·	·	–	·
O=C(CC(=O)c1ccccc1)Nc1ccccn1	–	–	–	–	–	–
COC(=O)c1cc(NC(=O)c2nc3ccccc3nc2N2CCCCC2)cc(C(=O)OC)c1	·	·	·	·	–	·
COc1ccc(NC(=O)CN(C)CC(=O)c2[nH]c(C)c(C(C)=O)c2C)cc1	?	–	?	·	–	·
CCCOc1ccc(NC(=O)C(C)Oc2ccc(C)c(C)c2)c2cccnc12 (stereo not given)	·	·	·	·	–	·
Cc1ccc(NC(=O)COc2ccccc2[N+](=O)[O-])nc1	?	–	–	6.3µM	–	?
COCCN1CN=C(Nc2nc(C)c3cccc(OC)c3n2)NC1	·	·	·	·	–	·
CC1CCC(N2CCN(S(C)(=O)=O)CC2)CC1 (stereo not given)	–	–	–	–	-33.7	–
CCC(C)[C@H](NC(=O)N1CCn2c1nc1ccccc12)C(=O)NCCc1ccccc1 (stereo not given in full)	?	-59.0	20.6µM	?	–	–
CCc1ccc(C(=O)CC2(O)C(=O)N(Cc3ccc(C)cc3)c3ccccc32)cc1 (stereo not given)	2.59µM	·	4.61µM	·	–	·
CC1(C)CCC(=O)N2CC[C@H]3C[C@H](OC(=O)Nc4ccccc4)C[C@@H]1[C@H]32	?	–	16µM	–	–	–
Cc1ccc(CNC(=O)Cn2cc(S(=O)(=O)Cc3ccccc3Cl)c3ccccc32)cc1	15µM	·	18µM	·	–	·
CCOC(=O)c1cc(-c2ccccn2)nc2c1c(C)nn2-c1ccc(C)cc1	·	·	·	·	–	·
Cc1ccc(-c2nc(CNc3ccc(Br)cc3)no2)cc1	·	·	·	·	–	·
C/C(CC(=O)Nc1ccc(C)c(Cl)c1)=N\NC(=O)Cc1cccs1	–	–	–	–	–	–
CCC(CC)C(=O)N1N=C(c2cccc(OC)c2)CC1c1ccc2nccnc2c1 (stereo not given)	·	·	·	·	–	·
